Measurements published in PubChem BioAssay (EPA / NIEHS).
Inconclusive results are not listed. Activity calls are given as the source filed them. Rule for the calls: active = hit-call score of the fitted dose curve at least 0.9, where 1 is the maximum; inconclusive = response in the unintended direction; inactive = score below 0.9.

Experiment: CCTE_Shafer_MEA_acute_AB: CCTE's Alamar Blue Assay for Cytotoxicity in the Neural Acute Assay, Shafer Lab (AID 2284069);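 note: active compounds lower the viability signal compared with DMSO wells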
Procedure: CCTE_Shafer_MEA_acute assay is conducted using Axion Biosystems 48 well microelectrode array (MEA) plates and Maestro recording system. Each well of the MEA plate contains a grid of 16 microelectrodes embedded in the culture surface. Electrically active cells, such as neurons, can be cultured over the electrodes, and electrical activity in these cells can be recorded extracellularly. The spontaneous firing of neurons is captured from each electrode on a microsecond timescale providing both temporally and spatially precise data. […] The CCTE_Shafer_MEA_acute assay uses primary cultures of rat cortical neurons. As these cultures mature over time, neural networks develop functional activity and form cohesive networks in which electrical activity can be highly coordinated. Baseline 40-minute recordings are made on days post-plating 13 or 15, followed by a secondary 40-minute recording after chemical exposure.CCTE_Shafer_MEA_acute_AB is a component of the CCTE_Shafer_MEA_acute assay. It measures the resazurin reduction using fluorescence.Data from the assay component CCTE_Shafer_MEA_acute_AB was analyzed into 1 assay endpoint. This assay endpoint, CCTE_Shafer_MEA_acute_AB, was analyzed in the positive analysis fitting direction relative to DMSO as the negative control and baseline of activity. Using a type of viability reporter, loss-of-signal activity can be used to understand cell viability.
Metabolic activity was determined using the CellTiter Blue (CTB) assay (Promega Cat. #8081), following the manufacturer's instructions with the following modifications. Following the removal of the 50 uL sample for the LDH assay, 450 uL of media was removed from each well and replaced with 200 uL of fresh media containing a 1:6 dilution of CTB reagent for the determination of metabolic activity. Fluorescence was measured in a Fluorostar Optima fluorimeter using an excitation wavelength of 544 nm and an emission wavelength of 590 nm.

Compound	outcome	AC50
CCC(=C(c1ccc(O)cc1)c1ccc(OCCN(C)C)cc1)c1ccccc1	inactive	–
CCCCCCCCCCCCc1ccccc1S(=O)(=O)O	inactive	–
CCc1ccc(CCOc2ccc(CC3SC(=O)NC3=O)cc2)nc1 (configuration not stated)	inactive	–
Cc1cc(CCN2CCN(c3nsc4ccccc34)CC2)cc2c1NC(=O)CC2(C)C	inactive	–
CC#C[C@]1(O)CC[C@H]2[C@@H]3CCC4=CC(=O)CCC4=C3[C@@H](c3ccc(N(C)C)cc3)C[C@@]21C	inactive	–
CC(C)(C)c1cc(C(C)(C)C)c(O)c(C(C)(C)C)c1	inactive	–
OC1CCC(C2CCCCC2)CC1 (configuration not stated)	inactive	–
CN(C)C=O	inactive	–
OCCC(F)(F)C(F)(F)C(F)(F)C(F)(F)C(F)(F)C(F)(F)C(F)(F)C(F)(F)F	inactive	–
CN1CCC[C@H]1c1cccnc1	inactive	–
CC(=O)NC1(c2cccc(F)c2)CCN(CC[C@@]2(c3ccc(Cl)c(Cl)c3)CN(c3ccccc3)C(=O)CO2)CC1	inactive	–
CN1CCN(c2ccccc2/C=C2\SCCN(c3ccc(Cl)c(Cl)c3)C2=O)CC1	inactive	–
Oc1cc2ccccc2c2ccccc12	–	8 µM (active)
CC(C)CCCCCCOC(=O)CCCCC(=O)OCCCCCCC(C)C	inactive	–
NC(=O)N(O)[C@@H]1C=C[C@H](Oc2cccc(Oc3ccc(F)cc3)c2)C1	inactive	–
CCCCCCCCCCCCCCCS(=O)(=O)Oc1ccccc1	inactive	–
O=C(O)c1ccccc1C(c1ccc(O)cc1)c1ccc(O)cc1	inactive	–
